# Results reported in PubChem BioAssay (NCATS).
# Inconclusive results are not listed. Activity calls are given as the source filed them. The call rests on the fitted dose curve; in most records, active means well fitted cell-killing curve with a large enough effect; inconclusive means small, poorly fitted or top-dose-only effect; inactive means no such curve, though single readings can be large or run the other way.
# Assay: qHTS of pediatric cancer cell lines to identify multiple opportunities for drug repurposing: Primary screen for A673 cells (AID 1347092); further: nearly all actives have a fitted effect of over 45% in size
# Conditions: A673 Ewing sarcoma viability, CellTiter-Glo ATP luminescence, 48 h; series mostly up to 46 µM; activity change, negative = cytotoxic: at the top concentration
# Excerpt: Drug repurposing or repositioning has been offered as a strategy for drug development in oncology programs. This approach has special potential for childhood cancers and other rare or orphan diseases, where the expected return on new drug development has been a disincentive to pharmaceuticals. […] In this project we exploit the poly-pharmacology of drugs to discover new indications via phenotypic screening of a panel of 19 well-characterized cell lines derived from solid tumors seen in children and adolescents. The goal is to identify approved drugs with previously unrecognized anticancer properties that has the potential to reveal new mechanisms and biological processes involved in carcinogenesis or drug resistance. We employed a titration-based paradigm (quantitative high-throughput screening or qHTS), where all compounds were tested at multiple concentrations for their effect on cell viability. Concentration-response curves (CRCs) were derived directly from the primary screen, and both potency and efficacy values were used to identify compounds with robust bioactivity profiles. We screened the NIH Chemical Genomics Center (NCGC) Pharmaceutical Collection (NPC) and Mechanism Interrogation Plate (MIPE) small molecule collections of approved and investigational compounds against these cell lines; and measured metabolically active cells after 48 hours of compound treatment as a proxy for cell viability. […] Assay Submitter: Nathalia J. Martinez, National Center for Advancing Translational Sciences, National Institutes of Health, Rockville, MD, USA; email: natalia.martinez@nih.gov. Shen, M et al. Quantitative high-throughput phenotypic screening of pediatric cancer cell lines identifies multiple opportunities for drug repurposing. Oncotarget 2017 Dec 19;9(4):4758-4772. PMID 29435139.
# The cells were obtained from University of North Carolina (UNC), Pediatric Preclinical Testing Program (PPT), and Coriell Institute (CI). qHTS cell viability assay: Cells were assayed in growth media at a density of 500-1,000 cells/well. Five microliters of cells were dispensed into 1,536-well, white, solid-bottom, TC-treated plates (Greiner Bio One) using a multidrop dispenser and incubated at 37 degrees C, 5% CO2, under a humidified atmosphere for 5 hours. Twenty-three nanoliters of compounds and controls (neutral control DMSO or positive control bortezomib at final concentration of 2.3 uM) were subsequently transferred by Kalypsys pintool. For primary screens, the MIPE collection was tested at 11-point dilutions (final concentrations range from 0.78 nM to 46 µM) and the NPC collection at 8-point dilutions (final concentrations range from 0.59 nM to 46 µM). Compounds tested in follow-up screens were assayed at 11-point dilutions. Cells were incubated for 48 hours, followed by addition of 3 uL of CellTiter-Glo (Promega). After a 15min incubation at room temperature, samples were analyzed for luminescence intensity using a ViewLux High-throughput CCD imager equipped with clear filters.
# On the % scale 0 is the no-effect control and ±100 the full control effect.
row,SMILES,"activity change, negative = cytotoxic"
1,C=CCNC(N)=S,-1.41% (inactive)
2,Cn1c([N+](=O)[O-])cnc1COC(N)=O,3.21% (inactive)
3,COc1ccc(O)cc1,-21.4% (inactive)
4,COc1ccccc1Oc1c(NS(=O)(=O)c2ccc(C(C)(C)C)cc2)nc(-c2ncccn2)nc1OCCO,-10.2% (inactive)
5,CC(=O)N1C[C@H](O)C[C@H]1C(=O)O,6.34% (inactive)
6,C/C(=C(\CCO)SS/C(CCO)=C(\C)N(C=O)Cc1cnc(C)nc1N)N(C=O)Cc1cnc(C)nc1N,12.9% (inactive)
7,C=CCN1C[C@H](C(=O)N(CCCN(C)C)C(=O)NCC)C[C@@H]2c3cccc4[nH]cc(c34)C[C@H]21,-7.37% (inactive)
8,CCOC(=O)[C@H](CCc1ccccc1)N[C@@H](C)C(=O)N1Cc2cc(OC)c(OC)cc2C[C@H]1C(=O)O,3.25% (inactive)
9,O=C(OOC(=O)c1ccccc1)c1ccccc1,10.9% (inactive)
10,CC1CCc2cc(F)cc3c(=O)c(C(=O)O)cn1c23 (stereo not given),6.11% (inactive)
11,CC(CN(C)C)C(C)(O)Cc1ccc(Cl)cc1 (stereo not given),120% (inactive)
12,CCCCCCCCCCCCCCCCC(C(=O)O)C(O)(CC(=O)O)C(=O)O (stereo not given),5.92% (inactive)
13,C[N+](C)(C)CC[N+]1(C)Cc2c(Cl)c(Cl)c(Cl)c(Cl)c2C1,5.73% (inactive)
14,O=C(O)COC(=O)Cc1ccccc1Nc1c(Cl)cccc1Cl,-1.76% (inactive)
15,COC(=O)c1cccnc1,2.28% (inactive)
16,Cc1c(N(C)C)c(=O)n(-c2ccccc2)n1C,9.61% (inactive)
17,Cc1c(I)c(=O)n(-c2ccccc2)n1C,-16.3% (inactive)
18,CC(=O)[C@@]1(O)CC[C@H]2[C@@H]3C[C@H](C)C4=CC(=O)C=C[C@]4(C)[C@@]3(F)[C@@H](O)C[C@@]21C,6.38% (inactive)
19,Cc1onc(-c2ccccc2)c1-c1ccc(S(N)(=O)=O)cc1,2.93% (inactive)
20,Cn1cc(C(=O)[C@@H]2CCc3nc[nH]c3C2)c2ccccc21,-9.19% (inactive)

row,SMILES,"activity change, negative = cytotoxic"
1,Cc1cccc(Nc2ccccc2C(=O)O)c1C,4.77% (inactive)
2,CCCNC(C)C(=O)Nc1c(C)csc1C(=O)OC (stereo not given),13.3% (inactive)
3,CN1C(C)(C)CCCC1(C)C,-9.15% (inactive)
4,Cc1c(NC(C)C)c(=O)n(-c2ccccc2)n1C,2.3% (inactive)
5,O[C@@H]1CO[C@H]2[C@@H]1OC[C@@H]2O,-1.31% (inactive)
6,CC(N)CCCC(C)(C)O (stereo not given),2.95% (inactive)
7,CCCCCCCCCCOc1cc2c(=O)c(C(=O)OCC)c[nH]c2cc1OCC,-6.98% [at 4.84 µM] (inactive)
8,O=C(/C=C/c1ccccc1)OCc1ccccc1,19.5% (inactive)
9,O=C(/C=C/c1ccc(O)c(O)c1)O[C@@H]1C[C@@](OC(=O)/C=C/c2ccc(O)c(O)c2)(C(=O)O)C[C@@H](O)[C@@H]1O,13.3% (inactive)
10,C[C@@H]1CCC[C@H](C)N1,13.3% (inactive)
11,NC(N)=NS(=O)(=O)c1ccc(N)cc1,4.07% (inactive)
12,COc1ccc(C(=O)N2CCN(CC(=O)N3CCOCC3)CC2)cc1,3.21% (inactive)
13,CC1(C)S[C@@H]2[C@H](N=CN3CCCCCC3)C(=O)N2[C@H]1C(=O)O,0.804% (inactive)
14,CCCCCC(C)N (stereo not given),5.48% (inactive)
15,NS(=O)(=O)c1cc2c(cc1C(F)(F)F)NCNS2(=O)=O,-21.6% (inactive)
16,CCCCCCCCCCCCCCCCN,-6.78% (inactive)
17,Cc1ccc(S(=O)(=O)NC(=O)NC2CCCCC2)cc1,-7.61% (inactive)
18,O=C(O)c1ccccc1C(=O)Nc1ccc(S(=O)(=O)Nc2nccs2)cc1,-23.3% (inactive)
19,CCN(CC)CCOC(=O)C(c1ccccc1)c1ccccc1,-5.33% (inactive)
20,O=c1[nH]cnc2nc[nH]c12,18.4% (inactive)
